# Assay results reported in PubChem BioAssay (NCATS).
# Results filed as inconclusive are left out. Entries that show only a call come without a potency. Where a structure was tested more than once in an assay, its records may differ in their call. Calls of active or inactive are those of the source. Unless noted, calls come from the whole dose curve; as a rule, active = well fitted curve in the direction sought with a large enough effect; inconclusive = small, poorly fitted or top-dose-only effect, or another doubt; inactive = no such curve, though single readings can be large; an effect the other way counts as inactive or inconclusive.
# How the values were obtained:
# [1] = qHTS for Inhibitors of Plasmodium falciparum (DD2) proliferation (AID 504314);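 note: parasite DNA measured by SYBR Green fluorescence after red cell lysis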; conditions: P. falciparum Dd2 in erythrocytes, SYBR Green growth, 72 h; series mostly up to 6.11 µM
# Procedure, shortened: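 Parasite proliferation measured as SYBR Green signal from Plasmodium DNA, mature erythrocytes lacking DNA. 72 h incubation, 37C; activity scaled between vehicle and 0.29 uM artemisinin, with correction from vehicle-only plates.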
# [2] = qHTS for Inhibitors of Plasmodium falciparum (GB4) proliferation (AID 504315); note: nearly all actives have a fitted effect of over 50% in size; note: potency is the fitted concentration of half-maximal effect; conditions: P. falciparum GB4 in erythrocytes, SYBR Green DNA, 72 h; series mostly up to 6.7 µM
# Procedure, shortened: (§1)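 Parasite growth measured as SYBR Green DNA fluorescence (ex 485, em 535 nm) after overnight lysis following 72 h culture at 37 °C, 0.3% parasitemia, 2.5% hematocrit. Values normalized against DMSO and 0.29 uM artemisinin controls, with plate-stack correction.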
# [3] = qHTS for Inhibitors of Plasmodium falciparum (7G8) proliferation (AID 504316); note: nearly all actives have a fitted effect of over 65% in size; conditions: P. falciparum 7G8 in erythrocytes, SYBR Green DNA, 72 h; series mostly up to 6.7 µM
# Procedure, shortened: as §1
# [4] = qHTS for Inhibitors of Plasmodium falciparum (HB3) proliferation (AID 504318); note: nearly all actives have a fitted effect of over 60% in size; note: potency is the fitted concentration of half-maximal effect; conditions: P. falciparum HB3 in erythrocytes, SYBR Green DNA, 72 h; series mostly up to 7.21 µM
# Procedure, shortened: as §1
# [5] = qHTS for Inhibitors of Plasmodium falciparum (CP250) proliferation (AID 504320); conditions: P. falciparum CP250 in erythrocytes, SYBR Green DNA, 72 h; series mostly up to 6.7 µM
# Procedure, shortened: as §1
# [6] = target: Atrial natriuretic peptide receptor 1 (Homo sapiens) (UniProt P16066); assay: Natriuretic polypeptide receptor (hNpr1) antagonism - Pilot CMLD screen (AID 1347052; calls by dose curve;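 note: cGMP level read as GloSensor luciferase luminescence after agonist stimulation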; note: potency is the fitted concentration of half-maximal effect); conditions: HEK293 hNpr1 GloSensor cGMP luminescence, ANP-stimulated; series mostly up to 9.22 µM
# Sequence of Atrial natriuretic peptide receptor 1 (Homo sapiens) (P16066 whole entry, looked up): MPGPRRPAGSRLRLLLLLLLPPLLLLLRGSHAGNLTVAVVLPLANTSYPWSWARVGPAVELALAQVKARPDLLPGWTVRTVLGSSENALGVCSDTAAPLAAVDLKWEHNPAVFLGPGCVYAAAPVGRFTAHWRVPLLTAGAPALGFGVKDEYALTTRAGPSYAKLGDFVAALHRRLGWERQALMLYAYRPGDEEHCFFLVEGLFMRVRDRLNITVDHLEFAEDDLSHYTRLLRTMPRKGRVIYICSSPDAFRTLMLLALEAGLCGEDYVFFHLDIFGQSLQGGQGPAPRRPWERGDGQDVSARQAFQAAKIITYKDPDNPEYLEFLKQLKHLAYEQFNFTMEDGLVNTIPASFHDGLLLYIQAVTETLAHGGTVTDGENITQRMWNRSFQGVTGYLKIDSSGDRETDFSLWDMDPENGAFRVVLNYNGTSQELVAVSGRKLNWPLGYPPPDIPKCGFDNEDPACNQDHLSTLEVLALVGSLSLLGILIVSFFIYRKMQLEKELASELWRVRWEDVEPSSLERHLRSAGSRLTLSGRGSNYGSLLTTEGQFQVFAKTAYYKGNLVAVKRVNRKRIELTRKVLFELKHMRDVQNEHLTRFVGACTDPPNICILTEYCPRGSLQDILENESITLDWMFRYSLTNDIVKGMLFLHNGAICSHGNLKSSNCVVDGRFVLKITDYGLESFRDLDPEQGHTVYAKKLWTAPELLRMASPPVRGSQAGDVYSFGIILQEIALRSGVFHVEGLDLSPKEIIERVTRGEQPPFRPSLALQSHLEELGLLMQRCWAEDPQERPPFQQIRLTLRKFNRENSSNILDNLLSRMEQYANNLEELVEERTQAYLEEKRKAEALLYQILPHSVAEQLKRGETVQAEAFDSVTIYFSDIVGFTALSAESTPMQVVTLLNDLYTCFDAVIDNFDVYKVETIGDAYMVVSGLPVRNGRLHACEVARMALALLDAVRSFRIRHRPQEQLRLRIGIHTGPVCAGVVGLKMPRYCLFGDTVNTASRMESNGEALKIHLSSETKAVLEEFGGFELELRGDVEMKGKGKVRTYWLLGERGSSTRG
Structure (SMILES),Potency [1],Potency [2],Potency [3],Potency [4],Potency [5],Potency [6],"activity, negative = inhibition [1]"
C=CC[C@@H]1C=C[C@@H](OC(=O)OCC)[C@@H](COC(=O)OCC)O1,inactive,inactive,inactive,inactive,inactive,inactive,
COC(=O)C1=C(C(=O)OC)[C@@H]2N(C)c3ccccc3[C@@]23C[C@@H](C(=O)OC)N(C(=O)c2cccs2)C3=N1,inactive,inactive,inactive,inactive,inactive,inactive,
CCOC(=O)CNC(=O)O[C@H]1C(=O)c2ccc(OC)cc2O[C@@H]1c1ccc2c(c1)OCO2,inactive,inactive,inactive,inactive,inactive,inactive,
C[C@@H]1C=CCCO[C@]12C(=O)Nc1ccc(O)cc12,inactive,inactive,inactive,inactive,inactive,inactive,
C#CCCOC(=O)N1C2=NC(C(=O)OC)=C(C(=O)OC)[C@@H]3N(CC=C)c4ccccc4[C@]23C[C@H]1C(=O)OC,,inactive,inactive,inactive,inactive,inactive,5.23% [at 1.12 µM] (inactive)
COC(=O)CCCC1=CC2=CC(=O)C(C)(O)C(=O)C2=CO1 (configuration not stated),inactive,inactive,inactive,inactive,inactive,inactive,
COC(=O)N[C@H](CC(C)=O)c1cccs1,inactive,inactive,inactive,inactive,inactive,inactive,
Cc1ccc(S(=O)(=O)OCCc2ccccc2)cc1,inactive,inactive,inactive,inactive,inactive,inactive,
CC=COC(=O)N[C@@H](c1ccccc1)[C@]1(C(C)=O)CCOC1=O,inactive,inactive,inactive,inactive,inactive,inactive,
CCOC(=O)C(c1ccc(OC)c(OC)c1)C1c2ccccc2C=C(C)N1C(=O)OC (configuration not stated),,inactive,inactive,inactive,inactive,inactive,-0.0023% [at 1.12 µM] (inactive)
COC(=O)CC=C[C@H](C)[C@@H](OCc1ccccc1Br)C(C)C,inactive,inactive,inactive,inactive,inactive,inactive,
COC1=CC2C(=O)C(C(c3ccccc3)C2C)C1(O)c1cccc(OC)c1 (configuration not stated),inactive,inactive,inactive,inactive,inactive,inactive,
COC(=O)C1=C(C)N(CC2CC2)C(=O)NC1c1ccccc1 (configuration not stated),inactive,inactive,inactive,inactive,inactive,inactive,
CC1(OC(=O)C2CCCC2)C(=O)C=C2C=C(c3ccsc3)OC=C2C1=O (configuration not stated),inactive,inactive,inactive,inactive,inactive,inactive,
COc1ccc2c(c1)CO[C@H]([C@H](O)COC(C)=O)[C@H]2C=Cc1ccccc1,inactive,inactive,inactive,inactive,inactive,inactive,
C=CC1=C2C=C(C3CC3)N(C3CCCC3)C=C2C(=O)C(C)(OC(=O)c2ccco2)C1=O (configuration not stated),inactive,inactive,inactive,inactive,inactive,inactive,
Cc1ccc(S(=O)(=O)OC[C@@H]2CN3[C@H](c4ccc(Br)cc4)[C@H](C)CC[C@H]3C(=O)O2)cc1,inactive,inactive,inactive,inactive,inactive,inactive,
COc1cc(O)c(C(=O)C=Cc2ccc3c(c2)OCO3)c(OC)c1,inactive,inactive,inactive,inactive,inactive,inactive,
O=C(OCC(F)(F)F)[C@H](O)[C@@H](O)C(=O)OCC(F)(F)F,inactive,inactive,inactive,inactive,inactive,inactive,
CCCCC1=CC2=C(c3ccco3)C(=O)C(C)(OC(=O)c3ccc(OC)cc3)C(=O)C2=CN1Cc1ccco1 (configuration not stated),inactive,inactive,inactive,inactive,inactive,inactive,
COC(=O)C(Cc1cc(Br)c(OC)c(Br)c1O)=NO,inactive,inactive,inactive,inactive,inactive,inactive,
C[C@H]1CC[C@H]2C(=O)O[C@H](CO)CN2[C@H]1c1ccc(Br)cc1,inactive,inactive,inactive,inactive,inactive,inactive,
C#CCN1C(=O)[C@]2(OCCC=C[C@@H]2C)c2cc(OC)ccc21,inactive,inactive,inactive,inactive,inactive,inactive,
COc1ccc2c(c1)C(=O)[C@H](OC(=O)Nc1ccc(OC(F)F)cc1)[C@@H](c1ccc(OC)c(Br)c1)O2,inactive,inactive,inactive,inactive,inactive,inactive,
CCOC(=O)CN1C(=O)[C@]2(OCCC=C[C@@H]2C)c2cc(OC)ccc21,inactive,inactive,inactive,inactive,inactive,inactive,
C=C(C)C(=O)OC[C@@H]1CN2[C@H](c3ccc(Br)cc3)[C@H](C)CC[C@H]2C(=O)O1,inactive,inactive,inactive,inactive,inactive,inactive,

Structure (SMILES),Potency [1],Potency [2],Potency [3],Potency [4],Potency [5],Potency [6],"activity, negative = inhibition [1]"
COC1=C[C@H](C(=O)NCc2ccccc2)[C@H](C)[C@@H](c2ccccc2)CC1=O,inactive,inactive,inactive,inactive,inactive,inactive,
C[C@H]1Cc2c(-c3ccccc3)nc3c(c2CO1)CN(C(=O)c1cccnc1)CC3,inactive,inactive,inactive,inactive,inactive,inactive,
CCCNC(=O)OC[C@H]1O[C@H](CCON=CC[C@@H]2C=C[C@H](OC(C)=O)[C@@H](COC(C)=O)O2)C=C[C@H]1Oc1ccc(OC)cc1,inactive,inactive,inactive,inactive,inactive,inactive,
CC1(OC(=O)C2CCCC2)C(=O)C=C2C=C3CCCN3C=C2C1=O (configuration not stated),,inactive,inactive,inactive,inactive,inactive,0.418% [at 1.12 µM] (inactive)
C=CCOC(=O)N[C@H](c1cccc(C(F)(F)F)c1)C(C(C)=O)C(C)=O,inactive,inactive,inactive,inactive,inactive,inactive,
CC1(O)C(=O)C=C2C=C(c3ccc(C#N)cc3)OC=C2C1=O (configuration not stated),inactive,inactive,inactive,inactive,inactive,inactive,
COC(=O)C1=C(C(=O)OC)[C@@H]2N(Cc3ccccc3)c3ccccc3[C@@]23C[C@@H](C(=O)OC)N(C(=O)Nc2ccccc2F)C3=N1,inactive,inactive,inactive,inactive,inactive,3.35 µM (active),
CCN1C(=O)NC(c2ccc(Br)cc2)C(C(C)=O)=C1C (configuration not stated),inactive,inactive,inactive,inactive,inactive,inactive,
C=C(C#CCCO)CCN1C=C(C(=O)OCC)C(c2ccccc2)NC1=O (configuration not stated),inactive,inactive,inactive,inactive,inactive,inactive,
COCCN1C(=O)CC[C@@]23C1=NC(C(=O)OC)=C(C(=O)OC)[C@@H]2N(C)c1ccccc13,inactive,inactive,inactive,inactive,inactive,inactive,
CCN1C(=O)[C@@H]2[C@H]3[C@H](O)[C@H](O)CC(=NO[C@@H](C)c4cn([C@H](CO)Cc5ccccc5)nn4)[C@@H]3CC[C@H]2C1=O,inactive,inactive,inactive,inactive,inactive,inactive,
COCCN1C(=O)NC(CCc2ccccc2)C(C(C)=O)=C1C (configuration not stated),inactive,inactive,inactive,inactive,inactive,inactive,
COC(=O)CCCC1=CC2=C(c3ccccc3)C(=O)C(C)(OC(=O)C3CCCC3)C(=O)C2=CN1CCCCO (configuration not stated),inactive,inactive,inactive,inactive,inactive,inactive,
COC(=O)C1=C(C)[C@H](O)[C@@H](C)[C@](C)(c2cc(OC)c(C)c(OC)c2COc2ccccc2)O1,inactive,2.13 µM (active) and inactive,inactive,1.9 µM (active) and inactive,inactive,inactive,
CCN1C(=O)N[C@@H](c2ccccc2)[C@@H](C(=O)OC)[C@H]1C,inactive,inactive,inactive,inactive,inactive,inactive,
C#CCN1C(=O)[C@]2(OCCC=C[C@H]2C)c2ccccc21,inactive,inactive,inactive,inactive,inactive,inactive,
COc1ccc2c(c1)O[C@@H](c1ccc3c(c1)OCO3)[C@H](OC(=O)N[C@H](C)C1CCCCC1)C2=O,inactive,inactive,inactive,inactive,inactive,inactive,
CCN1C(=NCCc2cccnc2)N[C@H](CCc2ccccc2)[C@H](C(=O)OC)[C@H]1C,inactive,inactive,inactive,inactive,inactive,inactive,
CC1(OC(=O)c2ccc(Cl)nc2)C(=O)C=C2C=C3CCCN3C=C2C1=O (configuration not stated),inactive,inactive,inactive,inactive,inactive,inactive,
C=CCNC(=O)N1CCc2nc(CCCC)c3c(c2C1)CO[C@@H](C)C3,inactive,inactive,inactive,inactive,inactive,inactive,
CCCCC1=CC2=C(c3ccco3)C(=O)C(C)(OC(=O)c3ccc(OC)cc3)C(=O)C2=CN1c1ccc(OC)cc1 (configuration not stated),,inactive,inactive,inactive,inactive,inactive,-0.773% [at 1.12 µM] (inactive)
COc1ccc(C2=CC3=C(Br)C(=O)C(C)(O)C(=O)C3=CO2)cc1 (configuration not stated),inactive,inactive,inactive,inactive,inactive,inactive,
COC(=O)C1=C(C(=O)OC)[C@@H]2N(C)c3ccccc3[C@@]23C[C@@H](C(=O)OC)N(C(=O)c2ccco2)C3=N1,inactive,inactive,inactive,inactive,inactive,inactive,
C=CC1=C2C=C(C3CC3)N(C(CO)CO)C=C2C(=O)C(C)(OC(=O)c2ccco2)C1=O (configuration not stated),inactive,inactive,inactive,inactive,inactive,inactive,
COC(=O)CC=C[C@@H](C)[C@H](NC(=O)OCC(Cl)(Cl)Cl)c1cccc(OC)c1,inactive,inactive,inactive,inactive,inactive,inactive,
Cc1cc(C)c2c(c1)CO[C@H]([C@H](O)CO)[C@H]2C=Cc1ccccc1,inactive,inactive,inactive,inactive,inactive,inactive,
